The text below walks through data of ChEMBL document CHEMBL3988442, “University of Dundee, Small-Polar-MMV Screening Library” (2021).

The assay deals with Shiga toxin 2 (Escherichia coli O157:H7) (UniProt P09385+P09386). Nature of the assay: E. coli 0.157:H7 Shiga Toxin SOP - stx2 screening assay. The assay is classed as functional. Details: scale not given: direction of the effect not stated beside the values. The note with it: 30 µM.
Take `O=C(C1CCS(=O)(=O)C1)N1CCN(c2cnccn2)CC1` (stereo not given): the Percent Effect turned out to be 25.5%. In the case of `CN(C)C(=O)CN1C[C@@H]2CC[C@H](C1)N(Cc1cccc(Cl)c1Cl)C2` it was 1.27%; in that of `C[C@H]1C[C@@H]2CCN(C(=O)c3ccncn3)C[C@H]2O1`, -27.6%; in that of `Cc1cccc(NC2CCN(C(=O)Nc3cc(F)cc(F)c3)CC2)n1`, -78.9%. To `COc1cccc(CNC(=O)CN2CCCCC2Cn2cccn2)c1` (stereo not given) belongs 20.3%. In the case of `Cc1ccc(CNC(=O)NCCCn2nc3ccccn3c2=O)s1` it was 0.512%; in that of `c1cnn(CC2CCCN2c2ncnc3sccc23)c1` (stereo not given), 26.3%; in that of `Cc1cc(CN(C)C(=O)c2cc3c([nH]c2=O)CCCC3=O)no1`, 20.8%.

With `Cc1nc(C)n(CC2CCCCN2Cc2nnc(C3CC3)o2)n1` (stereo not given), the Percent Effect was -4.29%. In the case of `CCn1cc(CN2CCCN(C(=O)CCCn3cncn3)CC2)cn1` it was -21.5%; in that of `CN1CCN(Cc2cn3c(n2)CN(Cc2cccnc2)CC3)CC1`, -10.7%.

With `Cc1scc(C(=O)N2CCC3(CC(=O)NC3=O)C2)c1-c1ccccc1` (stereo not given), the Percent Effect is 8.3%. To `N#Cc1ccccc1N1CCCN(C(=O)CCn2cccn2)CC1` belongs 3.42%; to `COCCN1C[C@@H]2CCCO[C@@H]2[C@H](N(C)Cc2ccco2)C1`, -6.84%; to `CCCn1[nH]cc/c1=N\C(=O)CN1CCCC1c1c(C)nn(C)c1C` (stereo not given), -11%. In the case of `Cc1ccc(SCC2CNc3nc4ccccc4c(=O)n32)c(C)c1` (stereo not given) it was 9.77%. To `CC(C)(C)c1ncc(C(=O)NCCS(N)(=O)=O)s1` belongs 28.8%; to `CC(NC(=O)c1ccc2c(c1)OCC(=O)N2)c1ccccc1F` (stereo not given), 24%. As for `COc1ccc(NC(=O)N2CCCC2c2ccco2)cc1OC` (stereo not given), the Percent Effect was -11.9%. In the case of `Cc1[nH]c(=O)c(C#N)cc1C(=O)N1C[C@@H](CN2CCCC2)C[C@H](CO)C1`, the Percent Effect is -3.42%. In the case of `CC(Cn1cccn1)NC(=O)N(C)Cc1ccc(Cl)s1` (stereo not given) it was -6.54%; in that of `COc1cccc(CCNS(=O)(=O)c2ccc(NC(C)=O)cc2)c1`, -9.96%; in that of `COc1ccc(-c2cc(C3CCCCCN3S(=O)(=O)N(C)C)on2)cc1` (stereo not given), -17.1%. For `CS(=O)(=O)Cc1cccc(C(=O)NCC2Cc3ccccc3O2)c1` (stereo not given), the Percent Effect is -0.655%. To `Cc1ccc(CC(=O)N2CCCC(c3cc(C)[nH]n3)C2)cn1` (stereo not given) belongs -18.6%; to `COCc1nc2cc(NCc3ccncc3)ccc2o1`, -55.9%; to `CCOCCCNC(=O)c1cn(CC)nc1C`, -51.1%. As to `CC(C)CC(=O)N1CCN(C(=O)N(C)C)CC2(CC(=O)N(C)C2)C1` (stereo not given), the Percent Effect is 1.92%. `CCCN(C)C(=O)c1ccc2c(c1)[nH]c(=O)n2CCOCC`: the Percent Effect is -18.9%. To `CC1CN(CC2CCCCC2)CCN1c1ccc2nncn2n1` (stereo not given) belongs -96.5%; to `CCCC(=O)Nc1sc(C(=O)OCC)c(C)c1C#N`, 7.46%. In the case of `Cc1cnc(CN(C)C2CCN(CCc3ccccn3)CC2)cn1` it was 10.4%; in that of `CCc1ccsc1C(=O)N1CCN(C(=O)CC(F)(F)F)CC1`, -16.6%; in that of `Cc1cnc2n(c1=O)C(CC(=O)NCc1cc(-c3cccs3)on1)CS2` (stereo not given), -30.9%. To `CC(=O)N1CCN(C(=O)NCc2csc(Br)c2)CC1` belongs 5.42%.

`Cc1nc(C2CCCN2CCCNS(C)(=O)=O)no1` (stereo not given): the Percent Effect is 23.5%. In the case of `COc1ccc(C(=O)Nc2cnn(CC(=O)NC3CCCC3)c2)c(O)c1` it was -54.5%; in that of `CN(C)C(=O)N1CCN(C(=O)CCc2ccccc2)[C@H]2CS(=O)(=O)C[C@H]21`, -13.3%; in that of `Cc1nnc2n1CCN(C(=O)c1cc(Cl)c(Cl)n1C)C2`, 8.23%.

Take `COc1ccc(OC)c(C2CCN(Cc3nc(C)n4ccccc34)C2)c1` (stereo not given): the Percent Effect is 10.1%.
